Compound activity from PubChem BioAssay.
An excerpt weighted towards active compounds, which were near 4.1% of everything screened.
DAX1 inh-1 = inhibitors of human orphan nuclear receptor DAX1 (NR0B1). AID 504766. P51843. HEK293 Gal4-DAX1 luciferase reporter, luminescence. inhibition, % at 6.75 µM. actives 0.99% (n = 340,000);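 active = inhibition above the mean over all tested compounds plus 3 SD, cut at about 4.2% in these data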;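 note: 0% = DAX1-transfected cells with DMSO and 100% = empty-vector control cells with DMSO; inhibition shows as a rise in luminescence from relieved DAX1 repression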
Target sequence (P51843 207-470 limits assumed): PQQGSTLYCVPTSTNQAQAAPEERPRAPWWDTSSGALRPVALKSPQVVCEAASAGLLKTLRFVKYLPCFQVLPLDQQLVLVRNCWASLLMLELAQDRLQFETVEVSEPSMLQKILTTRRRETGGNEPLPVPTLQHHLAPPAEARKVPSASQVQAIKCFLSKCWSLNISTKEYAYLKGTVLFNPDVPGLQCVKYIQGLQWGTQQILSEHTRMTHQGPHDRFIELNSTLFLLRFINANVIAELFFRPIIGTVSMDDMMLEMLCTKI
DAX1 inh-2 = DAX1 (NR0B1) inhibition, primary screen; HEK293T StAR-luciferase reporter, SF-1/DAX-1 repression relief; inhibition, % at 6.8 µM; actives 1.1% (n = 370,000);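 active = inhibition above the mean over all tested compounds plus 3 SD, cut at about 3.6% in these data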;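 note: 0% = DAX-1 cells with DMSO and 100% = cells lacking DAX-1 with DMSO; higher inhibition means more luminescence from relief of DAX-1 repression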
hgDAF12 agonist = hgDAF-12 agonism, primary luciferase screen | HEK293 GAL4-hgDAF12 UAS-luciferase reporter, agonist luminescence; normalized to butyrate control | activation, % at 6.8 µM | actives 1.8% (n = 370,000) | AID 687014;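 active = activation above a cutoff set at the mean of all screened compounds plus 3 SD, cut at about 10% in these data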;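 note: 0% = DMSO wells and 100% = sodium butyrate wells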
ssDAF-12 act = activates DAF-12 receptor from parasite S. stercoralis; HEK293 ssDAF-12/GRIP1 lit1-tk-luc reporter, luminescence; % of 3 µM dafachronic acid response; activation, % at 6.8 µM; actives 1% (n = 370,000); AID 652126;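 active = activation above the mean over all tested compounds plus 3 SD, cut at about 0.9% in these data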;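 note: 0% = DMSO-only wells and 100% = 3 µM delta7-dafachronic acid wells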
hcDAF12 agonist = activators of H. contortus DAF-12 nuclear receptor. activation, % at 6.8 µM. HEK293 hcDAF-12 lit1-tk-luc reporter, luminescence; 0% DMSO, 100% Δ7-dafachronic acid. actives 1.4% (n = 370,000);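 active = activation above the mean of all tested compounds plus 3 SD, cut at about 5.5% in these data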;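 note: 100% = response to 3 µM Δ7-dafachronic acid high control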
Active calls of the source: *; . = not tested or not shown.

SMILES	DAX1 inh-1	DAX1 inh-2	hgDAF12 agonist	ssDAF-12 act	hcDAF12 agonist
Cc1[nH]c2ccccc2c1/C=N/NC(=O)c1cccc(F)c1	7.8*	1.4	6.8	-0.3	1.4
Oc1ccc2ccccc2c1CNc1ccc2ccccc2c1	0.1	-0.2	3.3	-0.4	3.8
C(=N\N=C\c1ccccc1)/c1ccccc1	5.0*	0.6	2.2	-0.4	-1.1
Cc1cccc(CN2CCN(C(=S)Nc3ccccc3)CC2)c1	10.9*	1.0	0.2	-1.8	0.8
CCOC(=O)[C@@]12CCC3=C1N(CCC3)C(=O)[C@H](CC(=O)NCc1ccccc1)C2	.	0.2	-1.1	-1.0	0.3
CC(=O)N1CCN(C(=O)CSc2nc3cccnc3n2C)CC1	.	-0.9	-0.9	-0.8	-1.1
O=C(c1cc(F)cc(F)c1)N1CCCC(c2nc(-c3cccs3)no2)C1 (stereo unspecified)	.	0.0	0.7	-0.7	-1.0
O=C(O)C1C=CCC(C(=O)O)C1 (stereo unspecified)	0.2	0.1	-0.4	2.4*	-0.1
O=C(NCCc1ccccc1)OCc1cn(-c2ccc(F)cc2)nn1	.	0.3	-1.1	-0.5	-1.6
O=C(CSc1ccccn1)Nc1nc2ccccc2s1	1.8	-0.2	9.7	-1.8	4.8
COc1ccc(Nc2nc(N)nc(CSc3nnc(N)s3)n2)cc1	0.6	0.5	3.6	0.2	1.7
COc1cc2c(cc1NC(=O)C(C)N1CCN(S(=O)(=O)c3ccc(C)c(C)c3)CC1)oc1ccccc12 (stereo unspecified)	2.3	-0.1	2.5	-0.1	3.9
Cc1ccc(NC(=O)c2cc(N(C)C)ccc2[P+](=O)O)cc1	1.2	3.7*	11.0*	-0.5	5.7*
O=C(NCC(c1ccccc1)c1ccccc1)[C@H](Cc1c[nH]c2ccccc12)NC1(C(=O)NC2CCCCC2)CCCCCC1	.	.	-1.0	-2.1	0.3
CNc1nc(-c2ccc3c(c2)CCN3C(=O)c2cccc(F)c2)cs1	0.0	-0.9	10.7*	-1.1	0.3
O=C(CN1C(=O)S/C(=C\c2ccccc2)C1=O)NC1CCS(=O)(=O)C1 (stereo unspecified)	0.1	-2.1	-0.8	-1.4	-1.8
COc1cc([C@H]2Oc3c(OC)cc(CCCO[C@@H]4O[C@H](CO)[C@@H](O)[C@H](O)[C@H]4O)cc3[C@@H]2CO)ccc1O	4.7*	1.7	-0.9	-1.1	0.6
COc1ccc(NC(C)=O)c(C)c1	1.6	0.2	-0.2	-2.1	-1.9
Cc1ccc2nsnc2c1NC(=O)c1cccnc1Cl	1.6	1.1	-1.4	10.3*	-1.9
CCOc1ccc2nc(SCC(=O)c3ccc(Cl)s3)sc2c1	-0.1	-0.6	2.7	-1.1	-0.6
COc1cccc(NC(=O)n2ccc3ccc(-c4ccc5ccn(C(=O)Nc6cccc(OC)c6)c5c4)cc32)c1	.	-2.5	-0.9	-0.9	-0.8
C/[N+]([O-])=C/c1c(OCc2ccc(Cl)cc2Cl)ccc2ccccc12	-0.3	0.4	4.6	0.2	6.0*
O=C(N/N=C/C(Br)=C/c1ccccc1)C(O)c1ccccc1 (stereo unspecified)	0.0	-0.5	-0.5	-1.4	-0.8
COc1ccc(OC)c(S(=O)(=O)Nc2ccc(-c3ccc4nnc(C)n4n3)cc2)c1	3.1	1.7	0.8	-0.9	4.2
O=[N+]([O-])c1cc(-c2cnc3ccccc3n2)ccc1Oc1ccc(Cl)cc1	-0.2	0.2	3.2	1.1*	1.1
SMILES	DAX1 inh-1	DAX1 inh-2	hgDAF12 agonist	ssDAF-12 act	hcDAF12 agonist
Cc1ccccc1CN1CCCCC(NC(=O)Nc2cccc([N+](=O)[O-])c2)C1=O (stereo unspecified)	.	-2.0	-2.5	-1.6	-3.8
Cc1occc1-c1nnc(SCC(=O)NCc2ccc(Cl)cc2)n1-c1ccccc1	.	-0.6	5.3	0.2	-1.0
CCCN(CC(=O)Nc1cccc(Br)c1)CC(=O)Nc1ccc(F)c(F)c1F	-0.7	-0.9	-0.3	-2.2	0.0
CS(=O)(=O)Nc1cccc(-c2cnc3ccccc3n2)c1	4.3*	1.0	9.2	-0.5	5.5
O=C1Nc2ccccc2OC1CC(=O)N1CCN(c2cccc(C(F)(F)F)c2)CC1 (stereo unspecified)	0.2	-0.1	-1.6	-1.5	-0.3
O=C(O)c1ccccc1N/N=C/c1c(Sc2nnnn2-c2ccccc2)nc2ccccn2c1=O	-0.3	1.7	-1.6	0.0	-1.0
COC(=O)Cc1ccc2c3ccccc3n(C)c2c1	0.7	-0.3	3.9	-1.2	5.8*
c1csc(-c2nnsc2-c2nc3ccccc3[nH]2)c1	0.6	0.1	4.0	1.4*	2.6
CN(Cc1ccccc1)Cc1c(O)ccc2ccccc12	1.5	0.5	-0.5	-1.0	1.1
S=C(Nc1ccccc1)N1CCN(C/C=C/c2ccccc2)CC1	-0.8	3.6*	-3.5	-2.0	-0.6
CCc1cccc2c(C(C)c3ccccc3O)c[nH]c12 (stereo unspecified)	.	0.0	5.0	2.2*	3.6
COc1ccc(CNC(=O)[C@@H](Cc2ccccc2)NC(=O)[C@H]2O[C@@H](n3ccc(=O)[nH]c3=O)[C@H](O)[C@@H]2O)cc1	.	-0.4	0.2	-0.8	-1.8
O=C(CNC(=O)c1ccco1)Nc1cccc(Cl)c1	0.2	0.0	1.3	0.2	5.8*
CC1CCN(Cc2nc(-c3ccccc3)no2)CC1	3.5	1.3	13.2*	-0.6	5.4
C/C(C=Nn1c(-c2ccc(F)cc2)n[nH]c1=S)=C/c1ccco1	.	0.4	-2.9	-0.1	1.0
Cc1sc2nc(C3CCCCC3)nc(SCC(=O)N3CC(=O)Nc4ccccc43)c2c1C	0.8	0.1	2.6	1.2*	0.1
O=C(c1ccc(-c2ccccc2Cl)o1)N1CCCC(C(F)(F)F)C1 (stereo unspecified)	1.0	3.2	3.4	-1.1	0.2
COc1cc(CNc2cccc(F)c2)cc(Br)c1O	0.0	-0.3	1.2	1.5*	2.4
COc1ccc(NC(=O)OC(C)C)cc1	1.4	1.8	11.1*	-0.4	4.0
CN(C)c1ccc(/C=C/c2nc3ccccc3s2)cc1	-3.2	-2.2	-9.9	-2.6	-4.0
COc1cc(OC)c(C2=NOC(C(=O)N3CCN(C(=O)c4ccco4)CC3)C2)cc1Cl (stereo unspecified)	-0.1	0.0	-0.7	-1.9	-2.2
Cc1cc(O)cc(=O)n1-c1cc(C(F)(F)F)cc(C(F)(F)F)c1	.	0.8	3.4	-1.1	-0.7
O=C(COc1ccccc1CNCc1ccccc1)Nc1ccccc1	1.7	3.5	10.7*	-1.6	-0.4
